Laboratory results as given in PubChem BioAssay (NCATS).
Inconclusive results are not listed. Active and inactive are the calls of the source. Calls follow the shape of the dose curve; as a rule, active = well fitted inhibition curve with a large enough effect; inconclusive = small, poorly fitted or top-dose-only effect; inactive = flat fitted curve, though single readings scatter.

target: Calcium and integrin-binding protein 1 (Homo sapiens) (UniProt Q99828); assay: Primary qHTS for Identification of Calcium Integrin Binding Protein 1 (CIB1) Competitor (AID 1508620); details: CIB1-GST / FITC-alphaIIb peptide fluorescence polarization; series mostly up to 57.7 µM; activity change, negative = inhibition: at the top concentration;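 also: GST tagged CIB1 binding a fluorescein labelled alphaIIb integrin peptide tracer; top concentration of the series differs between compounds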
Sequence (Q99828 whole entry, looked up): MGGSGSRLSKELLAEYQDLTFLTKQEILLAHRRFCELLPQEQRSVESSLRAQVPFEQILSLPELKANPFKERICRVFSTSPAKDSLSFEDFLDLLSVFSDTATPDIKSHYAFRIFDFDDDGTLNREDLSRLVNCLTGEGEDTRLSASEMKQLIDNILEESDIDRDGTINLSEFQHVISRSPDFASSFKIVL
Description: Assay Provider: Ulhas P. Naik, PhD Sidney Kimmel Medical College Thomas Jefferson University, Philadelphia, PA Primary function of platelets is to maintain hemostasis. At the site of vascular injury, platelets adhere to adhesive proteins such as collagen and von Willebrand factor. Adherent platelets are activated and generate soluble platelet agonists such as thrombin, ADP and thromboxane A2. Following exposure of circulating platelets to these agonists, results in platelet shape change, granule secretion and activation of platelet integrin alphaIIb-beta3. Ligand binding to activated integrin alphaIIb-beta3 triggers outside-in signaling, leading to platelet aggregation, stabilization of platelet plug, and clot retraction. Upon atherosclerotic plaque rupture also causes platelet plug formation, which underlies a number of cardiovascular diseases such as myocardial infraction and stroke. A number of anti-platelet drugs such as aspirin, clopidogrel, prasugrel, vorapaxar, and eptifibatide are currently available to prevent the thrombotic complications. However, these anti-platelet agents have several limitations including inherent variability in individual responses, developing resistance, and serious bleeding side effects. For these reasons they are not suitable for long-term protection. Based on the experiences with current anti-platelet drugs, it appears that the most useful therapeutic approach is to intersect the secondary responses such as integrin outside-in signaling or recruitment of platelets by TxA2 and secreted ADP. Compounds, which can largely preserve the primary hemostatic function of platelets but inhibit secondary response will be most desired therapeutic agents for treatment of cardiovascular disease. CIB1 is a calcium integrin binding protein, which specifically interact with the alphaIIb subunit of integrin alphaIIb-beta3. Binding of CIB1 to alphaIIb regulates the outside-in signaling in platelets, which is needed for thrombus stabilization and thrombus growth. […] Therefore, we propose that discovery of a small molecule that can prevent the association of CIB1 and alphaIIb-beta3 will be a potential anti-platelet agent that can block the thrombus formation without undue effect on hemostasis. Reference: [1] Naik MU, Nigam A, Manrai P, et al. CIB1 deficiency results in impaired thrombosis: the potential role of CIB1 in outside-in signaling through integrin alpha IIb beta 3. J Thromb Haemost.
PROTOCOL TABLES SEQUENCE No. (1, 2, 3, etc.); […] (e.g., Cells, Incubation, Reagent, etc.); VALUE and DESCRIPTION. 1; Reagent; 3 uL; Protein or buffer (4/3x) 2; Compound; 46 nL; Control inhibitor / compound library 3; Time; 15 min; Room temperature incubation 4; Reagent; 1 uL; Fluorescent labeled peptide (4x) 5; Time; 1000 rpm; Centrifuge 6; Time; 15 min; Room temperature incubation 7; Detection; Ex 480/ Em 540; ViewLux Fluorescence Read NOTES (numbers refer to sequence above) 1; Protein Mixture: C1B1-GST (final concentrations of 1 uM). […] 3; Room temperature incubation. 4; Fluorescent Labeled Peptide: FITC-aIIb (final concentration of 100 nM). Sequence of alphaIIb peptide: Acetyl-[…]-FITC (purity is 95.83%). 5; Centrifuge 1000 rpm (164 g) for 15 seconds. 6; Room temperature incubation. 7; ViewLux Fluorescent Polization Read: excitation = 480(20) / emission = 540(25) S and P; FITC Dichroic mirror.
% is scaled to controls: 0 for no effect and ±100 for the full control effect.

Row | Compound | activity change, negative = inhibition | Potency
1 | O=C(O)c1n[nH]c2c1C[C@H]1C[C@@H]21 | 0.497% [at 114 µM] (inactive) | –
2 | C=CC(C)(O)CC/C=C(\C)C(=O)OC1CC2(C(=O)O)CCC3(C)C(=CCC4C5(C)CCC(OC6OC(COC7OCC(O)C(O)C7O)C(O)C(OC7OCC(O)C(O)C7O)C6OC6OC(CO)C(O)C(O)C6OC6OCC(O)C(O)C6O)C(C)(C)C5CCC43C)C2CC1(C)C (stereo not given) | -4.39% [at 12.4 µM] (inactive) | –
3 | CC1CCC2C(C(=O)O)=CC3CC(C)(C)CC132 (stereo not given) | -6.95% [at 114 µM] (inactive) | –
4 | C[C@@H]1C[C@H](O[C@@H]2O[C@H](CO[C@@H]3OC[C@](O)(CO)[C@H]3O)[C@@H](O)[C@H](O)[C@H]2O)CC(C)(C)[C@H]1/C=C/[C@@H](C)O | -0.584% (inactive) | –
5 | CCOc1nc2cccc(C(=O)OCc3oc(=O)oc3C)c2n1Cc1ccc(-c2ccccc2-c2noc(O)n2)cc1 | -12.4% [at 114 µM] (inactive) | –
6 | COc1cc([C@H]2OC[C@@H]3[C@@H](c4ccc(O[C@@H]5O[C@H](CO)[C@@H](O)[C@H](O)[C@H]5O)c(OC)c4)OC[C@]23O)ccc1O | 2.98% (inactive) | –
7 | COc1cc(C2c3cc(O)c(OC)cc3CC(CO)C2CO)ccc1O (stereo not given) | 1.98% (inactive) | –
8 | COc1cc(C2Oc3c(O)cc(CCCO)cc3C2CO)ccc1O[C@H]1O[C@H](C)[C@@H](O)[C@H](O)[C@@H]1O (stereo not given in full) | 3.12% (inactive) | –
9 | CC1CCC2(NC1)OC1C(=O)C3C4CCC5CC(O[C@@H]6O[C@H](CO)[C@@H](O)[C@H](O)[C@H]6O[C@@H]6O[C@@H](C)[C@H](O)[C@@H](O)[C@H]6O)CCC5(C)C4CCC3(C)C1C2C (stereo not given in full) | 0.761% [at 30.2 µM] (inactive) | –
10 | CC(C)C1=CC2=CCC3[C@](C)(CCC[C@@]3(C)C(=O)O)C2CC1=O (stereo not given in full) | 0.262% (inactive) | –
11 | Cc1coc2c1CC1OC1(C)CCC1OC1(C)C2 (stereo not given) | 2.45% [at 114 µM] (inactive) | –
12 | C=CC(C)(CC/C=C(\C)CC/C=C(\C)CC(O)/C=C(\C)C(=O)O)O[C@@H]1O[C@H](CO)[C@@H](O)[C@H](O)[C@H]1O[C@@H]1O[C@H](CO)[C@@H](O)[C@H](O)[C@H]1O (stereo not given in full) | 3.45% [at 30.2 µM] (inactive) | –
13 | CCc1nc(C(N)=O)c(Nc2ccc(N3CCC(N4CCN(C)CC4)CC3)c(OC)c2)nc1NC1CCOCC1 | – | inactive
14 | C[C@@H]1CC[C@]2(C(=O)O)CC[C@]3(C)C(=CCC4[C@]5(C)C(CC[C@]43C)C(C)(C)[C@@H](O)[C@H](O)[C@@H]5O)C2[C@]1(C)O (stereo not given in full) | -2.24% (inactive) | –
15 | C=C1CCC2(OC1)OC1CC3C4CC=C5CC(O)CC(O[C@@H]6OC[C@@H](O)[C@H](O)[C@H]6O)C5(C)C4CCC3(C)C1(O)C2C (stereo not given in full) | -2.96% [at 30.2 µM] (inactive) | –
16 | CNC(=O)c1ccc(Nc2ncc(C(F)(F)F)c(NCc3nccnc3N(C)S(C)(=O)=O)n2)cc1 | – | inactive
17 | C/C=C/C=C/C=C/C(=O)O[C@@H]1[C@@H](OC)C2=C(C(=O)N(C(C)C(=O)O)C2)[C@@]2(C)CCCC(C)(C)[C@H]12 (stereo not given in full) | 0.665% (inactive) | –
18 | CC(=O)c1cnc2ccc(-c3cc(Cl)c(O)c(Cl)c3)nc2c1NC1CCC(CN(C)C)CC1 (stereo not given) | – | inactive
19 | CN(C)c1cccc(-c2c3c(=O)n(-c4ccccc4Cl)[nH]c3cc(=O)n2C)c1 | – | inactive
20 | COC1=CC(=O)C[C@@H](C)[C@]12Oc1cc(OC)cc(OC)c1C2=O | 2.85% (inactive) | –

Row | Compound | activity change, negative = inhibition | Potency
21 | C=C[C@H]1[C@H](O[C@@H]2O[C@H](CO[C@@H]3OC[C@](O)(CO)[C@H]3O)[C@@H](O)[C@H](O)[C@H]2O)OC=C2C(=O)OCC[C@H]21 | 0.387% (inactive) | –
22 | C/C=C1/[C@H](O[C@@H]2O[C@H](CO)[C@@H](O)[C@H](O)[C@H]2O)OC=C(C(=O)OC)[C@H]1CC(=O)O[C@@H]1O[C@H](CO)[C@@H](O)[C@H](O)[C@H]1O | 4.09% [at 30.2 µM] (inactive) | –
23 | CC(=O)O[C@@H]1[C@H](O[C@@H]2O[C@H](CO)[C@@H](O)[C@H](O)[C@H]2O)[C@@H](O[C@@H]2O[C@@H](C)[C@H](O)[C@@H](O[C@@H]3O[C@H](CO)[C@@H](O)[C@H](O)[C@H]3O)[C@H]2O)[C@H](OC(=O)C23CCC4(C)C(=CCC5C6(C)CC(O)C(O[C@@H]7O[C@H](C(=O)O)[C@@H](O)[C@H](O)[C@H]7O)C(C)(C(=O)O)C6CCC54C)C2CC(C)(C)CC3O)O[C@@H]1C (stereo not given in full) | 4.49% [at 12.4 µM] (inactive) | –
24 | N[C@H]1C[C@H]1c1ccc(-c2cccc(O)c2)cc1 | – | inactive
25 | NS(=O)(=O)OC[C@@H]1C[C@@H](n2ccc3c(N[C@H]4CCc5ccccc54)ncnc32)C[C@@H]1O | – | inactive
26 | COc1cc(C2Oc3c(OC)cc(CCCO[C@@H]4O[C@H](CO)[C@@H](O)[C@H](O)[C@H]4O)cc3C2CO)ccc1O (stereo not given in full) | -7.26% (inactive) | –
27 | Cc1ccc2c(c1)C=Cc1cc(C)ccc1C2c1cn(Cc2ccc(C(=O)Nc3nn[nH]n3)o2)c(=O)[nH]c1=S | -13% [at 114 µM] (inactive) | –
28 | O=c1c2cccnc2n(-c2cccc([N+](=O)[O-])c2)c(=O)n1Cc1ccncc1 | 3.01% [at 114 µM] (inactive) | –
29 | CC(C)=CCCC1(C)Oc2cc3c(c4c2C2C(O4)C(C)(O)CCC21)CN(C(CCC(=O)O)C(=O)O)C3=O (stereo not given) | -8.15% (inactive) | –
30 | CC1C(=O)CC2C3C(O)CC(C(=O)O)C12CC3(C)C (stereo not given) | 0.24% [at 114 µM] (inactive) | –
31 | CCC(CC)n1ccc2c(C(=O)NCc3c(C)cc(C)[nH]c3=O)cc(C#N)cc21 | 3.12% [at 114 µM] (inactive) | –
32 | COc1cc(C2Oc3c(OC)cc(/C=C/C(=O)OC[C@H]4O[C@@H](OC(C)(C)C(=O)O)[C@H](O)[C@@H](O)[C@@H]4O)cc3C2CO)ccc1O (stereo not given in full) | 0.591% [at 30.2 µM] (inactive) | –
33 | O=S(=O)(Nc1ccc(C(O)(C(F)(F)F)C(F)(F)F)cc1)c1cccs1 | 1.2% [at 114 µM] (inactive) | –
34 | Nc1nc(CC(=O)Nc2ccc(CCNCC(O)c3ccccc3)cc2)cs1 (stereo not given) | 6.4% [at 114 µM] (inactive) | –
35 | COc1cc2c(Nc3ccc(Cl)c(Cl)c3F)ncnc2cc1OCC1C[C@@H]2CN(C)C[C@@H]2C1 (stereo not given in full) | – | inactive
36 | CC1(CO)CC[C@]2(C(=O)O[C@@H]3O[C@H](CO)[C@@H](O)[C@H](O)[C@H]3O)CC[C@]3(C)C(=CCC4[C@@]5(C)CC[C@H](O[C@@H]6O[C@H](C(=O)O)[C@@H](O)[C@H](O)[C@H]6O)C(C)(C)C5CC[C@]43C)C2C1 (stereo not given in full) | 3.67% [at 30.2 µM] (inactive) | –
37 | C=CC1(C)CC2=CCC3C(C)(C(=O)O)CCCC3(C)C2CC1OC(C)=O (stereo not given) | -0.802% (inactive) | –
38 | CC(=O)OCC1=C[C@H](O)[C@@H]2C(C(=O)O)=CO[C@@H](O[C@@H]3O[C@H](CO)[C@@H](O)[C@H](O)[C@H]3O)[C@H]12 | -3.03% (inactive) | –
39 | C=C1CCC2C(C)(C)C(O)CCC2(C)C1CCC(C)CCOC(=O)CCC(=O)O (stereo not given) | -8.6% (inactive) | –
40 | OC[C@H]1O[C@@H](OC(CCCCc2ccc(O)cc2)CCc2ccc(O)cc2)[C@H](O[C@@H]2OC[C@](O)(CO)[C@H]2O)[C@@H](O)[C@@H]1O (stereo not given in full) | 0.0925% [at 30.2 µM] (inactive) | –
